# Hits are enriched below; roughly 6.9% of the tested compounds scored in any of these assays.
# SKKanGAS inh = blocks kanamycin growth of S. pyogenes SKKanGAS strain; 300,000 compounds, 1.3% hits; AID 1662; inhibition, % at 7.5 µM; BacTiter-Glo, 6 h;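 active = mean replicate score, as percent of positive control median, at least 50; inconclusive = mean below 50 but one replicate at or above 50; inactive = mean and every replicate below 50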;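 note: strain carries kanamycin resistance gene driven by streptokinase promoter and grows in 40 µg/ml kanamycin; loss of luminescence reflects streptokinase promoter inhibition or plain growth inhibition; 0% = median of DMSO wells and 100% = positive control at its reference dose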
# Beta apoptosis = beta cell apoptosis inhibition. 300,000 compounds, 0.8% hits. AID 435005. INS-1E cytokine-induced death, ATP luminescence, 48 h; percent of positive-control rescue, neutral wells zero. protection from apoptosis, % (concentration not given with the values);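 active = Every replicate reaches about 75%, or at least half do and their mean reaches it too, limit read from the data; inconclusive = At least half of replicates reach the limit but their mean does not; inactive = Under half of replicates reach the limit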;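 note: 0% = cytokine-treated negative control wells and 100% = positive control rescue; higher means more ATP so stronger rescue from cytokine killing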
# CSC inhib = cancer stem cell inhibition; cancer stem cell-like cells viability, luminescence; inhibition, % at 7.5 µM; 300,000 compounds, 1.1% hits; AID 2717; in the data active = inhibition above about 75%; inconclusive = no clear call, values can overlap the other calls; tested in HMLE shEcad cells
# MPTP inh = permeability transition pore inhibition. isolated mouse mitochondria, Ca2+ swelling absorbance, 30 min. inhibition, % at 10 µM. 360,000 compounds, 1.4% hits. AID 602449;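 active = inhibition of 50% or more, scaled per plate between neutral and stimulator controls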;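 note: 0% = DMSO wells given calcium and 100% = 1 mM EGTA wells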
# GRIN3A LBD mod = modulates the human NR3A ligand-binding domain | NR3A LBD differential scanning fluorimetry, Tm shift; 0% = protein alone, 100% = glycine-bound protein | Tm shift relative to glycine control, % at 25 µM | 340,000 compounds, 2.5% hits;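 active = melting temperature shift of at least 10% of the positive control shift, at one fixed dose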
# Mdm2 MdmX PPI = disrupts the human Mdm2-MdmX interaction. O15151+Q00987. SaOS-2 split-luciferase Mdm2/MdmX complementation, luminescence. inhibition, % at 8 µM. AID 485346. 330,000 compounds, 3% hits;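 active = inhibition of at least 50% at 8 µM in the primary screen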
# Target sequence (O15151 whole entry, looked up): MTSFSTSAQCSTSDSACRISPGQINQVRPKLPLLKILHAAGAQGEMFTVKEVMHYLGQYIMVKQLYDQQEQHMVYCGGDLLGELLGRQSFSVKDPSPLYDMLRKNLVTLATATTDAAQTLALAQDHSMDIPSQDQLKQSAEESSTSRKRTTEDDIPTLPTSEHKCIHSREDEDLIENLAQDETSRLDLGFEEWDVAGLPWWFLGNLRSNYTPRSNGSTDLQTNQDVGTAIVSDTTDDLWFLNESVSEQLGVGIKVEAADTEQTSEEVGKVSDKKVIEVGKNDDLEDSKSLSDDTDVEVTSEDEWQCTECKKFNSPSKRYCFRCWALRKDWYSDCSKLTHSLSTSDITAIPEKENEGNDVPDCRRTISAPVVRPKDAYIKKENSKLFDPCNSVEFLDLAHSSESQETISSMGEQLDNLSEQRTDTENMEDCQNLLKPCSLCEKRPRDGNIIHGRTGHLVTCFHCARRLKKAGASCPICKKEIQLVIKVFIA
# Target sequence (Q00987 whole entry, looked up): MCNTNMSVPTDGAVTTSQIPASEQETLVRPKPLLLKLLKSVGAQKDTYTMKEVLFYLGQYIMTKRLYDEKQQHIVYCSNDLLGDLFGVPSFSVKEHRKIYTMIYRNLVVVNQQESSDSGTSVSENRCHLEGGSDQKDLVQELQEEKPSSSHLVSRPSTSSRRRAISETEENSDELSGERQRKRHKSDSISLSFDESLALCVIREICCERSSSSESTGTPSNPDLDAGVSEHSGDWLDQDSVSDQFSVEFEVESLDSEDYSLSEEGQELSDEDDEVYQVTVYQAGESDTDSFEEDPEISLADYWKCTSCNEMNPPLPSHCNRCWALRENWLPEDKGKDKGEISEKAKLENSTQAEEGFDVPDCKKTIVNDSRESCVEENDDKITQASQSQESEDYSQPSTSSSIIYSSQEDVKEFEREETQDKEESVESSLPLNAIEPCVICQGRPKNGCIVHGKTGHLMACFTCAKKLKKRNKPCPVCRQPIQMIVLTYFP
# The depositor's hits bear a star; ? = inconclusive; . = no result given.
SMILES,SKKanGAS inh,Beta apoptosis,CSC inhib,MPTP inh,GRIN3A LBD mod,Mdm2 MdmX PPI
COc1ccccc1CN(CC(=O)NCc1ccc(F)cc1)C(=O)c1csnn1,15.3,1.8,-24.1,-0.1,-0.9,-11.3
CCOCCOC(=O)c1[nH]c2c(c1C)C(=O)CC(c1cc(OC)c(OC)c(OC)c1)C2 (stereo not drawn),-4.2,24.6,-17.5,1.1,-0.2,19.1
Cc1cc(N/N=C/c2ccc(F)cc2)nc(NCc2ccccc2)n1,5.0,.,21.5,13.1,35.2*,36.5
CCOc1ccc(NC(=O)C2CCCN(S(=O)(=O)c3cnc[nH]3)C2)cc1 (stereo not drawn),2.6,-8.9,-2.0,-4.0,-0.5,-24.1
O=C(Nc1cccc(F)c1)Nc1cnccn1,1.7,-14.4,-7.6,0.6,21.1*,-27.7
CN(Cc1ccc(Cl)cc1)C(=O)CNC(=O)C12CC3CC(CC(C3)C1)C2,.,-4.3,-2.2,-1.5,1.9,-7.6
COCCN(C(=O)COC(=O)c1ccccc1Nc1ccccc1)c1c(N)n(Cc2ccccc2)c(=O)[nH]c1=O,2.6,31.6,-7.1,-2.1,19.5*,47.3
CC(=O)NCC1(O)CCCC(C)C1 (stereo not drawn),2.0,1.2,-4.7,0.4,-1.6,-1.3
Cc1ccc2nc(-c3ccc(SCC(=O)Nc4nc(C)cs4)nc3)[nH]c2c1,7.0,12.6,0.1,4.0,9.7,-8.3
O=C(NCCS(=O)(=O)N1CCN(c2ccccc2)CC1)c1ccc(Br)o1,-8.5,.,12.6,-1.0,-1.1,8.3
CC(Nc1cccc2ccccc12)C(=O)N/N=C/c1ccc([N+](=O)[O-])cc1 (stereo not drawn),0.9,1.8,-3.9,13.6,22.1*,1.5
O=C(N/N=C/c1c(Cl)cccc1Cl)C(=O)NC1CC1,4.7,-1.0,1.5,0.3,10.3*,9.1
OCCN1CCN(c2nccn3ccnc23)CC1,.,.,.,-0.8,.,.
O=C(CSc1nnc(Nc2ccccc2)s1)Nc1cccc(S(=O)(=O)N2CCCCC2)c1,1.5,-9.0,22.7,10.3,16.4*,19.2
c1ccc(-c2cn(-c3ccccc3)c3ncnc(N4CCCCC4)c23)cc1,66.7*,2.6,71.4,25.8,2.6,21.1
COC(=O)c1ccc(Oc2nc(Nc3ccccc3)nc(N(C)C)n2)cc1,3.2,8.9,7.1,24.9,2.4,20.3
O=C(Nc1ccc(O)cc1)c1ccc(NC(=O)c2cccs2)cc1,-1.9,-4.8,84.5*,-0.8,27.9*,-13.1
O=C(Nc1nnc(-c2ccccn2)o1)c1cccc(Br)c1,67.0*,4.6,23.5,0.0,-4.7,15.8
C=CCn1c(SCCCC)nc(O)cc1=O,15.0,-2.1,-1.3,0.6,-1.2,6.3
Nc1c(Cl)ncnc1N/N=C/c1ccc2ccccc2n1,.,113.4*,101.6*,2.8,-0.1,.
CCCCN(C(=O)CCCc1nc2ccccc2s1)c1c(N)n(CCCC)c(=O)[nH]c1=O,-1.6,-4.8,3.2,2.5,0.2,23.6
CC1(C(=O)OCC(=O)N2c3ccccc3Sc3ccccc32)CC1(Cl)Cl (stereo not drawn),25.0,88.5*,56.8,2.6,0.4,23.1
O=C(c1ccccc1)c1nn(-c2ccccc2)c(=O)cc1C(F)(F)F,-0.6,.,4.0,1.4,12.2*,44.2
COc1ccc(NC(=O)Cn2nnc(C(=O)NCc3cccs3)c2N)cc1Cl,?,.,2.5,0.0,-0.7,41.7
COCCCNc1nc(-c2ccc(Cl)cc2)nc2ccccc12,-0.3,2.2,58.3,1.8,11.7*,19.3
SMILES,SKKanGAS inh,Beta apoptosis,CSC inhib,MPTP inh,GRIN3A LBD mod,Mdm2 MdmX PPI
Cc1cccc(C(=O)Nc2scc(CC(C)C)c2C(=O)O)c1,29.1,-7.1,20.0,5.6,-14.1,23.0
Cc1ccnc(Nc2nc(-c3ccc(O)c(O)c3)cs2)c1,-2.7,9.0,68.1,6.2,38.5*,-38.1
C#CCOCCOCCOCCNc1nc(N2CCN(C(=O)[C@H]([C@@H](C)CC)n3cc([C@@H](N)CC(C)C)nn3)CC2)nc(N2CCN(C(=O)[C@H](CCCCN)n3cc([C@@H](N)CC(C)C)nn3)CC2)n1,-0.9,-4.3,-3.5,.,10.1*,-4.3
CNC(=O)CN(c1ccc(C23CC4CC(CC(C4)C2)C3)cc1)S(C)(=O)=O,-3.3,3.9,51.2,-1.2,-6.1,-3.4
O=C(Nc1cccc([N+](=O)[O-])c1)c1cc(S(=O)(=O)N2CCOCC2)cs1,35.0,-6.8,-3.6,-0.7,22.4*,10.4
COc1cccc(OC)c1C(=O)Nc1nc(COc2ccccc2)cs1,2.7,-6.0,1.7,2.2,22.6*,14.4
CSc1ccc(CNCC2CCCO2)cc1 (stereo not drawn),-1.9,-9.1,-20.0,0.2,-1.4,3.4
O=C(Nc1ccc(F)c(Cl)c1)C1Cc2c(-c3ccco3)ccnc2O1 (stereo not drawn),.,.,.,1.6,.,.
CCC(=O)Nc1nc(C)c(-c2csc(Nc3ccccn3)n2)s1,14.9,-17.9,51.1,-1.6,25.0*,19.5
COc1ccc(-c2nc(SCC(=O)Nc3cccc(S(N)(=O)=O)c3)n[nH]2)cc1,.,.,.,-1.9,11.0*,-3.5
Cc1cccc(-c2nnc(NC(=O)c3ccc(Cl)cc3)o2)c1,121.5*,-0.9,89.1*,-32.2,-12.4,44.4
COc1ccc(N2C(=NC(=O)C3CCCCC3)SC3CS(=O)(=O)CC32)c(OC)c1 (stereo not drawn),-4.3,-2.4,-5.7,2.4,0.7,5.9
O=C(OCc1cn([C@H]2CN(CC3CCCCC3)[C@@H](c3ccc(Cl)cc3)C[C@@H]2O)nn1)c1ccccc1,.,.,.,-2.6,.,.
CC(=O)/C=C/n1c(=S)oc2ccccc21,3.0,99.6*,-1.3,.,2.2,.
Cc1ccc(C(=O)NNC(=S)NC(=O)c2ccccc2)cc1,99.1*,.,11.6,16.0,-3.8,31.0
Cc1[nH]nc(SCC(=O)Nc2ccc(C#N)cc2)c1[N+](=O)[O-],27.0,-10.9,17.0,25.9,30.6*,21.1
CCOc1ccc(NC(=S)Nc2cc(-c3ccccc3)[nH]n2)cc1,-9.4,4.3,24.8,11.0,14.5*,6.9
O=[N+]([O-])c1ccc(N2CCN(C(=S)NCc3ccc(Cl)cc3)CC2)cc1,21.5,96.5*,6.4,29.7,8.4,21.0
O=c1c(Cl)c(N/N=C/c2ccc(Cl)cc2)cnn1-c1ccccc1,23.4,0.5,13.4,17.8,15.8*,2.7
Cc1ccc(S(=O)(=O)Nc2ccccc2CNc2ccccn2)cc1,-26.0,0.9,23.6,3.3,-6.7,-16.3
O=C(/C=C/c1cccc([N+](=O)[O-])c1)Nc1cccc(NC(=O)c2ccco2)c1,-0.8,4.4,14.4,-23.8,26.7*,11.4

# Screening results: PubChem, several laboratories
